Laboratory results as given in the OligoGym collection.

Each sequence was assayed against PCDHA4 (assay: pooled miR-30 sensor sort-seq; sequence = guide strand). Details: shRNA.
Note: reference of the scale not given here.

Sequence	sensor-assay potency score (higher = more potent)
TTCCTCAGTTGTCTGCAGCTGA	0.537
TTCAAAGTCAATATATCCCTTT	0.476
TTAAGTTTAATTACCAATGTTC	-0.347
TTTGTCGGACACGCTGATCAGG	-0.74

What follows are sequences tested against PCDHGA11 in the same assay as above. Details: shRNA.

Sequence	sensor-assay potency score (higher = more potent)
TATCTCCACTTCGTCCTCCTGG	-0.661
TTGAATTTCCATCTCATAGAAT	-0.931
TTGTCCACCGCAACCACCTTGG	-0.673
TTTTCTGGAACACTCACGCGAT	-0.577
TCAATTTGTAATAATTTCCATA	-0.421
TTTAGAAGAGCAATCACTGTAC	0.556
TCTTGTTGCCATTGCCACCTGC	-0.107
ACAGTGATCAACATCGTCGTGG	-0.0572
TTCTCCAGAATCTTGATCTTGC	0.227
TAAAACAGGAGACTTGACCATT	-0.606
TTTGTCCACCGCAACCACCTTG	-1.17
TATATTGTAGCTCTGGACCAAC	-0.9
TAGCTCTGGACCAACTCCCTGT	0.0165

These sequences were tested against PCP2 in the same assay as above. Details: shRNA.

Sequence	sensor-assay potency score (higher = more potent)
TCGTTTCTGTGCTCCGTCCTTG	-0.435
TGTCACACGTTGGTCATCCATG	-1.21
TGACTGTCACACGTTGGTCATC	-1.61
TTCTGTGCTCCGTCCTTGGACC	-1.15
ATGAGGCTGTCCATCTCGGGGG	-1.33
TTTCTGTGCTCCGTCCTTGGAC	-1.03
TTGGTGGTCTGGCCCGGCCCGG	-1.82
ACACGTTGGTCATCCATGCGGC	-0.873
TGAAGAAGCCCTCCTGGTCTGG	-1.06
TTGCAGTGAACAGCGCTGTCCC	-0.308
TGAACAGCGCTGTCCCTCCATC	-1.32
TCCATGAGGCTGTCCATCTCGG	-1.39

Each sequence was assayed against PCSK5 in the same assay as above. Details: shRNA.

Sequence	sensor-assay potency score (higher = more potent)
TTGTACAGTTCTTGAATCCTGG	-0.113
TTTTGCAGGATTTGTATCCATT	-1.05
TTGTCTTGATTTGTCGGTCTGT	0.944
TTGAAAGCAATTCCGACTGTGC	-0.25
TAGTGCAAACAGTCATTGCAGT	-0.552
TTGATTTGTCGGTCTGTGCTCT	0.6
ATAGCTGATACTACAGCTCTGC	-0.314
TTTTGCTTCAACCATGTCCGTG	-0.77
TTCCATTGAAATGAAACTGTGG	-0.149
TTGATGAATCCGTACTTGCTGG	-0.268
TTTGCTTCAACCATGTCCGTGA	0.588
